The values that follow come from PubChem BioAssay (Tox21).

Values without a mark were called inactive. Records with an inconclusive call do not appear. Activity calls are given as the source filed them. Calls come from the whole dose curve; as a rule, active = well fitted curve in the direction sought with a large enough effect in the repeat runs; inconclusive = weak or mixed curves; inactive = no such curve, though single readings can be large; an effect the other way counts as inactive or inconclusive.

Assay [1] can be described thus: A CellTox Green Cytotoxicity Assay to monitor cytotoxicity in HepG2 cells - 0 hour (AID 1224882). Note: nearly all actives have a fitted effect of over 35% in size. In a few lines: (§1)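 Nonlytic assay: viable cells exclude the dye, so fluorescence scales with cell death. HepG2 at 600 cells/well, compounds added after 5 h, signal read across 40 h.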
The nature of assay [2]: A CellTox Green Cytotoxicity Assay to monitor cytotoxicity in HepG2 cells - 32 hour (AID 1224883). Note: nearly all actives have a fitted effect of over 50% in size. Note: potency is the fitted concentration of half-maximal effect. An outline of the steps:
as §1

Assay [3] is described as follows: A CellTox Green Cytotoxicity Assay to monitor cytotoxicity in HEK293 cells - 8 hour (AID 1224884). Note: nearly all actives have a fitted effect of over 35% in size. In a few lines:
(§2)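 Seeding of HEK293 cells together with cytotoxicity dye preceded a 5 h incubation at 37 C/5% CO2. Test compounds in DMSO were then added and fluorescence monitored across 40 h.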

The nature of assay [4]: qHTS RealTime-Glo MT Cell Viability Assay in HepG2 cells - 16 hour (AID 1224885). Note: nearly all actives have a fitted effect of over 50% in size. An outline of the steps:
(§3)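 Luminescence read-out: viable HepG2 cells reduce a prosubstrate to a NanoLuc substrate, giving a signal proportional to live cell number. Reads taken at 0, 8, 16, 24, 32 and 40 h of compound exposure at 37 C.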

The nature of assay [5]: qHTS RealTime-Glo MT Cell Viability Assay in HEK293 cells - 24 hour (AID 1224886). Note: top concentration of the series differs between compounds; nearly all actives have a fitted effect of over 50% in size. An outline of the steps: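 Nonlytic real-time viability readout: viable cells convert prosubstrate to NanoLuc substrate, giving luminescence proportional to live cell number. HEK293, 600 cells/well, compound added after 5 h, continuous culture at 37 C.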
(In qHTS, concentration-response curves come from the screen itself.)

The nature of assay [6]: qHTS RealTime-Glo MT Cell Viability Assay in HEK293 cells - 8 hour (AID 1224887). Note: top concentration of the series differs between compounds; nearly all actives have a fitted effect of over 50% in size. In a few lines:
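Tox21 screen in HEK293 using RealTime-Glo MT chemistry, with cells and reagent co-dispensed. Luminescence proportional to viable cell number was captured at intervals during 40 h compound exposure at 37 C.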

Assay [7] in a line: A CellTox Green Cytotoxicity Assay to monitor cytotoxicity in HEK293 cells - 16 hour (AID 1224888). Note: nearly all actives have a fitted effect of over 35% in size. An outline of the steps:
as §2

Assay [8] is described as follows: qHTS RealTime-Glo MT Cell Viability Assay in HepG2 cells - 0 hour (AID 1224889). Note: nearly all actives have a fitted effect of over 50% in size. In a few lines:
as §3

A short description of assay [9]: A CellTox Green Cytotoxicity Assay to monitor cytotoxicity in HepG2 cells - 8 hour (AID 1224890). Note: nearly all actives have a fitted effect of over 45% in size. An outline of the steps:
as §1

The nature of assay [10]: qHTS assay to identify small molecule antagonists of the estrogen receptor alpha (ER-alpha) signaling pathway using the BG1 cell line in the presence of 0.1 nM 17-beta-estradiol - cell viability counter screen (AID 1259241). Note: nearly all actives have a fitted effect of over 40% in size. An outline of the steps:
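Measures cytotoxicity alongside the ER-alpha antagonist readout: VM7Luc4E2 cells, charcoal-stripped serum, 0.1 nM 17beta-estradiol final, 22 hr compound incubation at 37C, CellTiter-Fluor fluorescence.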

For `CC1=C(O)C(=O)OC1C` (configuration not stated), the Potency entry in [1], in assay [2], in assay [3], in assay [5], in assay [6] and in [7] was “inactive” each time. Further, the Potency entry in [8], in [9] and in assay [10] was “inactive” throughout. Besides, the outcome in [4] was inactive.
On to `NS(=O)(=O)c1cc(-c2nn[nH]n2)c(NCc2cccs2)cc1Cl`, for which the Potency entry in assay [1], in assay [2], in [3], in [5], in [6] and in assay [7] was “inactive” throughout. Further, the Potency entry in assay [8], in assay [9] and in assay [10] was “inactive” each time. For the same molecule, the outcome in assay [4] was inactive.
Take `C=C(C)C(=O)OCCOP(=O)(O)O`: the Potency entry in assay [1], in assay [2], in assay [3], in assay [5], in assay [6] and in [7] was “inactive” in each case. Besides, the Potency entry in assay [8], in assay [9] and in assay [10] was “inactive” in each case. Moreover, the outcome in [4] was inactive.
For `OCCN1CCN(CCO)CC1`, the Potency result in assay [1], in assay [2], in [3], in assay [5], in assay [6] and in assay [7] was “inactive” in each case. Further, the Potency entry in assay [8], in assay [9] and in [10] was “inactive” throughout. In [4], the call was inactive.
`CC1=C(CC(=O)O)c2cc(F)ccc2/C1=C\c1ccc(S(C)(=O)=O)cc1`: the Potency entry in [1], in [2], in assay [3], in assay [5], in assay [6] and in [7] was “inactive” each time. The Potency entry in [8], in assay [9] and in [10] was “inactive” throughout. Also, in assay [4], the result was inactive.
Consider `O=C1CCCCC1C1CCCCC1` (configuration not stated), for which the Potency result in [1], in [2], in assay [3], in assay [5], in assay [6] and in [7] was “inactive” throughout. Moreover, the Potency result in [8], in assay [9] and in [10] was “inactive” in each case. Also, the result in assay [4] was inactive.
On to `Cn1cnc2c(F)c(Nc3ccc(Br)cc3Cl)c(C(=O)NOCCO)cc21`, for which the Potency entry in [1], in [3], in [5], in [6], in assay [7] and in [8] was “inactive” each time. Further, the Potency result in [9] and in [10] was “inactive” throughout. The Potency in [2] is 0.0379 µM (active). In assay [4], the call was inactive.
For the molecule `O=C(O)[C@@H](O)[C@H](O)[C@H](O)[C@@H](O)C(=O)O`, the Potency result in [1], in [2], in [3], in assay [5], in assay [6] and in assay [7] was “inactive” in each case. In addition, the Potency result in assay [8], in assay [9] and in [10] was “inactive” throughout. In addition, the molecule was called inactive in assay [4].
Regarding `CCCOc1ccc2c(c1)CC[C@@H]1[C@@H]2CC[C@]2(C)C(OC)CC[C@@H]12` (some centres not stated), the Potency entry in assay [1], in [2], in assay [3], in assay [5], in [6] and in assay [7] was “inactive” each time. The Potency result in [8], in assay [9] and in [10] was “inactive” in each case. The molecule was classed as inactive in [4].
As to `CCCNC(C)C(=O)Nc1c(C)csc1C(=O)OC` (configuration not stated), the Potency result in [1], in [2], in assay [3], in [5], in [6] and in assay [7] was “inactive” each time. The Potency result in [8], in assay [9] and in assay [10] was “inactive” in each case. For the same molecule, in assay [4], the molecule was called inactive.
As to `Cc1ncc(CO)c(CN)c1O`, the Potency entry in assay [1], in assay [2], in [3], in assay [5], in [6] and in assay [7] was “inactive” in each case. Further, the Potency entry in [8], in assay [9] and in assay [10] was “inactive” throughout. Also, the outcome in assay [4] was inactive.
Turning to `CC(C)OC(C)C`, the Potency result in [1], in assay [2], in assay [3], in assay [5], in assay [6] and in assay [7] was “inactive” in each case. Moreover, the Potency result in assay [8], in [9] and in assay [10] was “inactive” throughout. The result in assay [4] was inactive.
For `CC(=O)Nc1ccc(C)c(Cl)c1`, the Potency entry in assay [1], in [2], in assay [3], in assay [5], in assay [6] and in [7] was “inactive” throughout. Besides, the Potency result in assay [8], in assay [9] and in assay [10] was “inactive” in each case. The result in assay [4] was inactive.
Regarding `Oc1ccccc1F`, the Potency entry in [1], in [2], in [3], in assay [5], in assay [6] and in [7] was “inactive” in each case. The Potency result in assay [8], in assay [9] and in assay [10] was “inactive” throughout. Moreover, the molecule was called inactive in assay [4].
As for `CC(=O)O[C@H]1CC[C@@]2(C)C(=CC[C@@H]3[C@@H]2CC[C@]2(C)C(C(C)=O)=CC[C@@H]32)C1`, the Potency result in [1], in [2], in assay [3], in assay [5], in assay [6] and in [7] was “inactive” in each case. Further, the Potency result in [8], in assay [9] and in [10] was “inactive” in each case. Moreover, the result in assay [4] was inactive.
With `Cc1ccc([N+](=O)[O-])cc1Cl`, the Potency entry in assay [1], in assay [2], in assay [3], in [5], in [6] and in assay [7] was “inactive” throughout. For the same molecule, the Potency entry in assay [8], in [9] and in assay [10] was “inactive” throughout. Also, the molecule was called inactive in assay [4].
Turning to `CC(C)=CCC[C@](C)(O)[C@@H]1CC=C(C)CC1`, the Potency result in [1], in [3], in [5], in assay [6], in assay [7] and in assay [8] was “inactive” each time. In addition, the Potency result in assay [10] is “inactive”. In assay [2], the Potency was 43.6 µM (active). Moreover, in assay [4], the molecule was classed as inactive.
`CCOC(=O)C(Br)c1ccccc1` (configuration not stated): the Potency entry in [1], in assay [2], in assay [3], in assay [5], in [6] and in assay [7] was “inactive” each time. The Potency result in [8] and in [10] was “inactive” in each case. The outcome in assay [4] was inactive.
Turning to `CC(C)NCC(O)COc1ccc(CCOCC2CC2)cc1` (configuration not stated), the Potency result in assay [1], in assay [2], in assay [3], in [5], in assay [6] and in assay [7] was “inactive” throughout. Further, the Potency result in assay [8] and in [10] was “inactive” in each case. In assay [4], the outcome was inactive.
